This assay can be described thus: NCI Yeast Anticancer Drug Screen. Data for the wt2 strain (AID 169).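 Further: 0% = growth of vehicle-treated yeast cultures.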 The settings on record: S. cerevisiae wt2 strain growth inhibition, hits give high values. As to the method:
Growth inhibition of yeast strains with defined genetic alterations is measured as a screen for potential anti-cancer activity. Selected strains with alterations in DNA damage repair or cell cycle control were exposed to compounds and growth inhibition was measured relative to vehicle treated controls. The strain used in this assay is wt2

About 79,000 compounds went through this panel and 15% of them were active in at least one assay; those are over-represented in the sample as a whole. Values without a mark were called inactive. Activity calls are given as the source filed them. No stated cut-off is given here; in the data, active means growth inhibition above about 70%; inactive means the rest.

For the compound `CC1(Cl)CC(C)(/C=C/Cl)C(Cl)CC1Cl` (stereo not given), the growth inhibition by setting is: (at 1.2 µM) 0%; (at 3.7 µM) 1%; (at 11.0 µM) 3%; (at 33.0 µM) 16%; (at 100.0 µM) 50%.
For `O=[N+]([O-])c1oc2ccc3ccccc3c2c1CCO`, the growth inhibition is 5% (at 1.2 µM); 19% (at 3.7 µM); 80% (active) (at 11.0 µM); 97% (active) (at 33.0 µM); 99% (active) (at 100.0 µM).
For `CCC(=O)OC1CCn2c1nc1c2C(=O)C(C)=C(N2CC2)C1=O` (stereo not given), the growth inhibition is, setting by setting: (at 1.2 µM) -30%; (at 3.7 µM) -35%; (at 11.0 µM) -29%; (at 33.0 µM) -19%; (at 100.0 µM) 16%.
Take `CC(C)CC(NC(=O)C(N)C(C)C)C(=O)NC(CCCCN)C(=O)Nc1ccc(N(CCCl)CCCl)cc1` (stereo not given): the growth inhibition was -89% (at 1.2 µM); -88% (at 3.7 µM); -86% (at 11.0 µM); -74% (at 33.0 µM); -78% (at 100.0 µM).
On to `O=S(=O)(O)/C(=C\c1ccccc1)c1ccccc1` (tested in a mixture with another compound), for which the growth inhibition runs as follows: (at 1.2 µM) -2%; (at 3.7 µM) 0%; (at 11.0 µM) -4%; (at 33.0 µM) -2%; (at 100.0 µM) -2%.
In the case of `Oc1ccc2nc3ccccc3nc2c1`, the growth inhibition (at 1.2 µM) is -1%; the growth inhibition (at 3.7 µM) was 4%; the growth inhibition (at 11.0 µM) was 13%; the growth inhibition (at 33.0 µM) is 27%; the growth inhibition (at 100.0 µM) is 73% (active).
Take `Cc1cccc(NC(=O)CBr)c1`: the growth inhibition (at 1.2 µM) is 1%; the growth inhibition (at 3.7 µM) is 33%; the growth inhibition (at 11.0 µM) is 98% (active); the growth inhibition (at 33.0 µM) was 99% (active); the growth inhibition (at 100.0 µM) is 99% (active).
On to `Oc1cccc2nc3ccccc3nc12`, for which the growth inhibition by setting is: (at 1.2 µM) -48%; (at 3.7 µM) -44%; (at 11.0 µM) -39%; (at 33.0 µM) -9%; (at 100.0 µM) 75% (active).
